Test results reported in PubChem BioAssay AID504725 (Broad Institute, 2011).
Measured potencies and affinities stand elsewhere.

These compounds were tested against KSHV LANA C-terminal domain (residues 932-1162) binding to LBS DNA (UniProt O40947) (assay: inhibitors of C-LANA binding to LBS DNA, dose response, biochemical, fluorescence polarization, cherry-picked samples (AID 504725)). Settings: MBP-C-LANA / FAM-LBS DNA fluorescence polarization, percent change from plate compound-well median; series mostly up to 35 µM; activity change, negative = inhibition: at the top concentration; call rule not given here.

Activity change, negative = inhibition, inactive:
CCCCN(C(=O)CSc1nnc(-c2ccc(Cl)cc2)o1)c1c(N)n(CC(C)C)c(=O)[nH]c1=O 2.06%
Cc1ccc(C)c(OCC(=O)N(Cc2nnc(-c3ccccc3Cl)o2)C2CC2)c1 1.41%
Cc1c(C)n(CCC(=O)O)c2ccccc12 3.12%
Nc1cc(N)nc(SCC(=O)N2CCCCC2)n1 2.67%
Nc1nc(C(F)(F)F)cc(=O)[nH]1 -6.46%
O=C(CN1C(=O)NC2(CCCC2)C1=O)Nc1ccccc1-c1ccccc1 -1.4%
COC(=O)c1c(C)oc2ccc(N(C(C)=O)S(=O)(=O)c3ccccc3)cc12 2%
CC(C)[C@H](NC(=O)c1ccccc1F)C(=O)NC1CCCCCCC1 1.06%
COc1ccc(CCNC(=O)CNC(=O)Cn2ccc3ccccc3c2=O)cc1OC 0.222%
Cc1cccc(COc2ccc(/C=N/NC(=O)c3nnn(-c4nonc4N)c3COc3ccc(F)cc3)cc2)c1 8.39%
CCN(Cc1ccccc1)C(=O)c1cccc(S(=O)(=O)N2CCN(Cc3ccccc3)CC2)c1 6.38%
CCc1noc(C)c1C(=O)NCCc1c[nH]c2ccccc12 2.9%
CCOC(=O)c1cnc(SC)nc1Sc1ccc(Cl)cc1Cl 4.46%
CCN(CC(=O)NCc1cccs1)C(=O)c1ccc(S(=O)(=O)Nc2ccccc2C)cc1 1.8%
N#C/C(=C\c1ccc(-c2ccccc2[N+](=O)[O-])o1)C(N)=O -4.91%
O=C(O)/C=C/c1ccccc1Oc1ccccc1 1.51%
Cc1cc(NC(=O)CCC(=O)N(CCC(C)C)C(C(=O)NC2CCCC2)c2cccnc2)no1 (stereo not drawn) -2.56%
COc1ccc(CCNC(=O)CCCNC(=O)Cn2cnc3sc(C)c(C)c3c2=O)cc1OC 0.831%
